According to PubChem BioAssay (NCI):
Values joined by “and” are separate entries in the source; they are usually repeats but may differ in a detail not shown here. Identical values can stand only once. About 83,000 compounds went through this panel and 20% of them were active in at least one assay; those are over-represented in the sample as a whole.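 48-hour exposure, single concentration, 96-well plates; percent growth endpoint where 0 means no net growth. Active: below 10.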 Active and inactive are the calls of the source.

System: SF-295 CNS
Test: NCI-60 one-dose screen, 48 h (100 = growth as untreated, 0 = no growth, -100 = all killed)
Settings: 10 µM unless noted

Q: O=C(N/N=C/c1ccc(Br)o1)c1[nH]c2ccc(Br)cc2c1-c1ccccc1 was tested. Which growth did it give?
A: -25.8% (active)

Q: Which growth does the source give for CCCCCCCCc1ccc(C(=O)Nc2ccc(C)c(OP(=O)(O)O)c2)cc1 here?
A: 91.2% (inactive)

Q: For Cn1cc(-c2cc3nc(-c4cn(C)c5ncc(Br)cc45)cc(N)n3n2)c2cc(F)ccc21, which growth is on record?
A: -45.7% (active)

Q: O=C1Nc2ccccc2/C1=C/C(=O)c1cc2ccccc2oc1=O was tested. Which growth did it give?
A: 97.8% (inactive)

Q: For c1n[nH]cc1-c1nc2ccc3cn[nH]c3c2c2c1CCCC2, which growth is on record?
A: 89.4% (inactive)

Q: Which growth does the source give for CN1C(=O)C(O)(CC(=O)c2cc3ccccc3oc2=O)c2ccccc21 (centres undefined) here?
A: 96.3% (inactive)

Q: With O=C(CCl)Nc1ccc(C(=O)/C=C/c2cc3ccccc3nc2Cl)cc1 as the compound, how does the growth read?
A: -25.5% (active) and 42.3% (inactive)

Q: How did the growth turn out when Cc1cc(C2(c3cc(C)c(OCC(O)CNc4c(C)n(C)n(-c5ccccc5)c4=O)cc3C(C)C)OC(=O)c3ccccc32)c(C(C)C)cc1OCC(O)CNc1c(C)n(C)n(-c2ccccc2)c1=O (centres undefined) was run?
A: 24% (inactive)

Q: For Cn1cc(-c2cc(N)n3nc(-c4c[nH]c5ccccc45)cc3n2)c2cc(Br)ccc21, which growth is on record?
A: -93.6% (active)

Q: With CCC(=O)c1c2c(c3ccc4c5ccccc5ccc4n13)C(=O)c1ccccc1C2=O as the compound, how does the growth read?
A: 65.8% (inactive)

Q: How did the growth turn out when CS(=O)(=O)Nc1cc(-c2ccc3ncnc(Nc4ccc(OCc5cccnc5)c(Cl)c4)c3c2)cnc1Cl was run?
A: -14.9% (active)

Q: With Cn1cc(-c2cc(N)n3nc(-c4c[nH]c5ccccc45)cc3n2)c2cc(Cl)ccc21 as the compound, how does the growth read?
A: -88% (active)

Q: For COc1ccc(N=Nc2c(N)nn3c(N)c(C#N)c(-c4ccc(C)cc4)nc23)cc1, which growth is on record?
A: 58.1% (inactive)

Q: COc1ccc(C(=O)/C=C/c2ccc3c(c2)OCCO3)cc1S(N)(=O)=O was tested. Which growth did it give?
A: 79.5% (inactive)

Q: For CCCCC[C@@H]1C/C=C(\C)[C@@H](O)C(C)(C)C(=O)[C@@H](C)/C=C(\C)[C@@H]2C[C@H](O)C[C@](O)(CC(=O)O1)O2, which growth is on record?
A: 11% (inactive)

Q: Which growth does the source give for CC(C)(C)c1ccc(OCc2nc3ccccc3n2-c2cccc(N)c2)cc1 here?
A: 57.7% (inactive) and 100% (inactive)

Q: Which growth does the source give for O=C1/C(=C/c2cnc(-c3ccccc3)s2)SC(=S)N1Cc1ccc2c(c1)OCO2 here?
A: 9.27% (active)

Q: For COc1ccc(NC2=C(I)C(=O)C(C)=C(C)C2=O)cc1, which growth is on record?
A: 79% (inactive)

Q: COc1ccc(-c2nnc3c(/C=C/c4ccc(Br)cc4)nc4ccccc4n23)cc1 was tested. Which growth did it give?
A: 87.4% (inactive)

Q: For C[C@H]1[C@@H](CC(=O)N[C@@H](Cc2coc3ccccc23)B(O)O)O[C@@H]2OC3(C)CC[C@H]4[C@H](C)CC[C@@H]1[C@@]24O3, which growth is on record?
A: -65.7% (active)

Q: How did the growth turn out when O=C(NNC(=S)NC(=O)c1ccccc1)c1ccc(OCc2nc3ccc(Cl)cc3[nH]2)cc1 was run?
A: -80.9% (active)

Q: How did the growth turn out when CC1=C(C)C(=O)C(NCCN2CCOCC2)=C(Br)C1=O was run?
A: 103% (inactive)

Q: With N#Cc1ccc(C(=O)NNC(=O)CSc2nc3sc4c(c3c(=O)n2-c2ccc(Cl)cc2)CCCC4)cc1 as the compound, how does the growth read?
A: 62.7% (inactive)

Q: How did the growth turn out when CCCCCCCOc1ccc(S(=O)(=O)Nc2ccc(C)c(F)c2C(=O)O)cc1 was run?
A: 89.3% (inactive)
